Screening data (PubChem)
Most compounds without a hit are left out; they make up all but 19% or so of the library.
TDP1 inh = TDP1 (human) enzyme inhibition. recombinant TDP1, AlphaScreen DNA substrate cleavage. Potency, µM (doses to about 130 µM), for inactives: at the highest dose activity change, negative = inhibition, hits mostly inhibitors. 350,000 tested, 0.28% active; further: potency means the concentration at half of the fitted maximal effect; on the % scale 0 is the no-effect control and ±100 the full control effect; nearly all actives have a fitted effect of over 40% in size
Target sequence (Q9NUW8 whole entry, looked up): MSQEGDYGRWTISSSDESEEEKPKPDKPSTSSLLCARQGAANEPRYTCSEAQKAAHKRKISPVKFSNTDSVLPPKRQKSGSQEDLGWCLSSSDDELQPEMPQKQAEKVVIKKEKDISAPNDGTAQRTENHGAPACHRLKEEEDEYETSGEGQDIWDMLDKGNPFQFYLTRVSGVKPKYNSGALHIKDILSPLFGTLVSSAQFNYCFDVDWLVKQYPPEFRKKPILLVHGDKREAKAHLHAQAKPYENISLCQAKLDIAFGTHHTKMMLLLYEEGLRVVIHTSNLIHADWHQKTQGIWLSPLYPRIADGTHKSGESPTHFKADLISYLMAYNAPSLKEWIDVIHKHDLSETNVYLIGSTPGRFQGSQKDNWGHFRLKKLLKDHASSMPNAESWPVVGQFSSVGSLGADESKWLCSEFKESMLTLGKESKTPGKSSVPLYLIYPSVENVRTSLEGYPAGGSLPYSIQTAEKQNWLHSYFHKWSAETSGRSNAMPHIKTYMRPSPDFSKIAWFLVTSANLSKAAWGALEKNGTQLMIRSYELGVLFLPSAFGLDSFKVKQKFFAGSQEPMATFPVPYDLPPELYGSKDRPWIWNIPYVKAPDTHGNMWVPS
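Recombinant E. coli-expressed Tdp1 (1 nM) preincubated with compound 15 min at RT, then 5'-biotin/3'-phosphotyrosine-FITC DNA substrate (15 nM) added for 5 min. AlphaScreen beads (10 ug/ml) added, 10 min RT; tyrosine-FITC cleavage read as signal loss.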
DT40 TDP1 no CPT = qHTS for Inhibitors of human tyrosyl-DNA phosphodiesterase 1 (TDP1): qHTS in cells in absence of CPT; DT40 Tdp1-/- hTDP1 cells, no CPT, ATP luminescence, 48 h; Potency, µM (top dose mostly 46.2 µM), for the others: at the highest dose activity change, negative = growth inhibition, usual class: inhibitors; 420,000 tested, 15% active; AID 686978, 2013; further: potency means the concentration at half of the fitted maximal effect; on the % scale 0 is the no-effect control and ±100 the full control effect; nearly all actives have a fitted effect of over 55% in size
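Chicken DT40 Tdp1-/- cells stably complemented with human TDP1 were seeded at 400 cells/well with DMSO in place of 20 nM camptothecin. After compound pinning, cells grew at least 48 hr at 37 °C; viability read by CellTiter-Glo luminescence.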
IL1B secr inh = blocks inflammasome-driven IL-1 beta release. THP-1 LPS/ATP IL-1B secretion, AlphaLISA, 16 h; active compounds read low. activity change, % at 57.5 µM. 360,000 tested, 4.7% active. AID 743279; in the data active means activity change below about -50%; inconclusive means mostly about -30% to -49%; further: on the % scale 0 is the no-effect control and ±100 the full control effect
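Secreted IL-1B measured by AlphaLISA bead assay after 16 h compound exposure of THP-1 cells; compounds (final up to 57.5 uM) added 1 h before LPS (250 ng/mL) and ATP (1.25 mM) stimulation; lower signal means less secretion.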
TGFb SMAD3 inh = TGF-b pathway inhibition. Potency, µM (series often up to 46.1 µM), inactives show top-dose activity, negative = inhibition, usual class: inhibitors. 410,000 tested, 1.2% active. HepG2 CAGA-GFP TGF-b/SMAD3 reporter, GFP fluorescence, 18 h; TGF-beta stimulated, 500 pg/mL final; further: potency means the concentration at half of the fitted maximal effect; on the % scale 0 is the no-effect control and ±100 the full control effect; nearly all actives have a fitted effect of over 65% in size
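HEPG2 CAGA-GFP reporter cells (1000/well, DMEM with 1% FBS) received compounds, then recombinant TGF-beta at 500 pg/mL final for 18 hours at 37 degrees C. Per-cell GFP summed per well was normalised to unstimulated and stimulated DMSO controls before curve fitting.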
HepG2 viability = counter-screen for TGF-b inhibitors: cytotoxicity in HepG2 cells; HepG2 CAGA-GFP viability, ATP luminescence, 18 h; Potency, µM (top dose mostly 46.1 µM), for the others: top-dose activity change, negative = cytotoxicity, hits mostly cytotoxic; 410,000 tested, 0.76% active; further: potency means the concentration at half of the fitted maximal effect
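CellTiter-Glo luminescence gave cytotoxicity after 18 hours at 37 degrees C. The cells were HepG2 CAGA-GFP in 1% FBS DMEM, stimulated with 500 pg/mL TGF-beta after compound addition. %Activity was normalised to no-cell wells (complete cell-killing) and DMSO (no toxicity), and curves were fitted and classified.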
DT40 TDP1 CPT = growth inhibition of DT40 Tdp1-/-;hTDP1 cells with camptothecin (screen for TDP1 inhibitors); 420,000 tested, 12% active; Potency, µM (series often up to 46.2 µM), for inactives: at the top dose activity change, negative = growth inhibition, hits mostly inhibitors; chicken DT40 Tdp1-/-;hTDP1 cells + 20 nM CPT, ATP luminescence, 48 h; further: potency means the concentration at half of the fitted maximal effect; on the % scale 0 is the no-effect control and ±100 the full control effect; nearly all actives have a fitted effect of over 55% in size
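Chicken DT40 Tdp1-/- cells complemented with human TDP1, 400 cells/well, exposed to compounds plus 20 nM camptothecin for at least 48 h at 37 C; viability read as ATP content by CellTiter-Glo luminescence.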
Starred values were filed as active, the others as inactive; u = inconclusive; x = not tested or not shown. Unless noted, the call rests on the fitted dose curve; in most records, active means well fitted curve in the direction sought with a large enough effect; inconclusive means small, poorly fitted or top-dose-only effect, or another doubt; inactive means no such curve, though single readings can be large; an effect the other way counts as inactive or inconclusive.

SMILES	TDP1 inh	DT40 TDP1 no CPT	IL1B secr inh	TGFb SMAD3 inh	HepG2 viability	DT40 TDP1 CPT
CC(C)(C)C(=O)N1CCN(c2nc3ccccc3s2)CC1	1%	u	10	22%	25%	-23%
Cc1cc(Nc2ccc(F)cc2F)nc(-n2nc(C)cc2C)n1	11%	4.6µM*	x	u	-40%	2.9µM*
CN(C)CCCNC1=CC(=O)CC(c2ccccc2)C1 (stereo not given)	3%	-7%	-3	u	-1%	3%
CCC(C)c1ccc(N(CC(=O)NC(C)(C)C)C(=O)CNC(=O)c2cccs2)cc1 (stereo not given)	14%	18µM*	-5	-11%	3%	u
O=Cc1cn(CC(=O)N2CCCc3ccccc32)c2ccccc12	2%	5.8µM*	19	-12%	-29%	5.8µM*
COC(=O)c1cc(C)nc2c1c(=O)nc(SCc1cccc(C(F)(F)F)c1)n2C1CC1	8%	3%	x	0%	-6%	-5%
O=S(=O)(Nc1cc(C(F)(F)F)ccc1N1CCOCC1)c1ccc2ccccc2c1	4%	u	u	u	-22%	16µM*
COc1cccc(-c2cnc3c(NC=O)cc(-c4ccc(O)c(OC)c4)cn23)c1	x	2.3µM*	40	27%	-33%	-89%
CN1CCN(c2ncc3nc(-c4ccccc4)c(=O)n(CCc4ccccc4)c3n2)CC1	x	-13%	x	x	x	u
COc1ccccc1OCCCOc1ccc(C)cc1Br	u	u	2	-9%	-16%	-13%
COc1ccccc1N1CCN(C(=O)C2CCCN(S(=O)(=O)c3ccc4c(c3)CCCN4C(C)=O)C2)CC1 (stereo not given)	9%	8.2µM*	13	u	-7%	8.2µM*
Cc1ccc(NC(=O)CSc2nc(=O)n(Cc3ccccn3)c3c2CCC3)cc1F	0%	16µM*	x	u	-14%	u
COC(=O)c1ccc(NC(=S)Nc2ccc3ccccc3c2)cc1	6%	-27%	55	u	-26%	-15%
COc1cc2c(cc1OC)/C(=C/C(C)=O)OC2	x	-2%	19	x	x	-6%
Cc1ccc(C2CC(=O)Oc3c(C(C)C)ccc(C)c32)cc1 (stereo not given)	-8%	x	x	x	x	x
Cc1ccc(NC(=O)CN(C)C(=O)c2ccc(NS(=O)(=O)c3cccc([N+](=O)[O-])c3)cc2)cc1	-2%	-13%	25	15%	25%	-3%
O=C(NCNC(=O)c1ccccc1)c1ccccc1	1%	2%	-16	17%	-6%	-4%
CC1CCCCN1C(=O)CN1CCC(c2nc3ccc(Cl)cc3[nH]2)CC1 (stereo not given)	1%	23µM*	-12	-12%	-28%	u
COc1ccc(-c2cc(C)no2)cc1S(=O)(=O)NCCCN1CCN(c2ccccc2)CC1	1%	23µM*	-9	u	-39%	u
COc1ccc(-c2csc3ncnc(NCCO)c23)cc1	x	u	-81*	-5%	-39%	u
COc1ccc(-c2nc(-c3ccccc3)c(-c3cc([N+](=O)[O-])ccc3C)[nH]2)cc1OC	8%	18µM*	-6	33%	14%	23µM*
COc1ccc(C(CCN2CCCC2)c2c(O)cc(OC)cc2OC)cc1 (stereo not given)	14%	u	-17	-9%	-16%	18µM*
COc1ccccc1N1CCN(c2nc3ccc(C)cc3nc2-n2nc(C)cc2C)CC1	0%	21µM*	x	u	-24%	23µM*
